# According to PubChem BioAssay AID588405 (Sanford-Burnham Center for Chemical Genomics, 2011):
# Among all 360,000 compounds or so, about 6,200 (1.7%) were called active.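 The calls were made as follows: active = inhibition of at least 50% at 20 µM; inactive = the rest.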 The full list was thinned out, with actives kept by preference.
# Test: inhibition of PEG-3 promoter activity – cell-based, HeLa, luciferase luminescence, primary screen (AID 588405)
# Conditions: HeLa PEG-Prom luciferase reporter, overnight, at 20 µM, hits give high values
row,Structure (SMILES),inhibition
1,Cc1c(NC(=O)CSc2cccc3cccnc23)c(=O)n(-c2ccccc2)n1C,23.3% (inactive)
2,OC[C@@H]1CN(C2CCCC2)C[C@H](n2cnc3c(NC4CCC4)ncnc32)O1,4.02% (inactive)
3,Cc1ccc(CN2CCC(N3CCC(C(=O)NCC4CCCO4)CC3)CC2)o1 (configuration not stated),-0.4% (inactive)
4,CN(C)CCCn1c(=O)n(Cc2ccccc2)c(=O)c2c3c(sc21)CCCCC3,89.8% (active)
5,O=C1NC[C@H](Cc2ccc(O)cc2)N(C[C@H]2CCCN2C[C@H](Cc2ccccc2)N2C[C@H](Cc3ccccc3)N(CCc3ccccc3)C(=O)C2=O)C1=O,-4.33% (inactive)
6,Cc1ccc(/C=C(\C#N)C(=O)Nc2cccc3ncccc23)o1,-27.1% (inactive)
7,CNC(=O)c1ccsc1NC(=O)c1ccc(S(=O)(=O)N2CCc3ccccc32)cc1,50.7% (active)
8,CCOC(=O)c1ccc(NC(=O)c2nc[nH]c2C(=O)NCc2ccccc2)cc1,32.4% (inactive)
9,COc1ccc(CN(C(=O)CSc2nnc(-c3ccc(OC)c(OC)c3)o2)c2ccc(F)cc2)cc1,30.6% (inactive)
10,CCc1ccc([C@@H]2CC(=O)[C@@H]3CN(S(=O)(=O)c4ccc(C)cc4)[C@H](c4ccc(Cl)cc4)C[C@@H]3N2S(=O)(=O)c2ccc(C)cc2)cc1,15.4% (inactive)
11,O=C(Nc1cccc(-c2cscn2)c1)C1CCN(Cc2ccsc2)CC1,5.06% (inactive)
12,COc1ccc(NC(=O)c2cc(-c3cc(OC)c(OC)c(OC)c3)nc3ccccc23)c(OC)c1,50.8% (active)
13,COc1c(C)cc(C(=O)C2CCCN(S(=O)(=O)c3c(C)noc3C)C2)cc1C (configuration not stated),34.8% (inactive)
14,CC(C)C[C@H]1CN([C@@H](Cc2ccccc2)CN2CCC[C@@H]2CN2C(=O)C(=O)NC[C@@H]2Cc2ccc(O)cc2)C(=O)C(=O)N1CCc1ccccc1,-8.17% (inactive)
15,CC(C)(C)c1cc(C(=O)N/N=C/c2ccc([N+](=O)[O-])s2)n[nH]1,50.6% (active)
16,Cc1cc2nc(-c3ccco3)c(Cc3cccc(F)c3)n2c(C)c1Br,-26.2% (inactive)
17,CCOC(=O)C(=Cc1ccccc1OC)C(=O)OCC,33.3% (inactive)
18,COc1ccc(C(=O)N2CCCCC2c2cc(C(=O)Nc3ccccc3)no2)cc1 (configuration not stated),1.75% (inactive)
19,S=c1nc2ccccc2c2nc(-c3cccnc3)[nH]n12,-35.9% (inactive)
20,CN(C)c1cccc(NC(=O)c2ccc(-c3ccc(F)c(F)c3)c3ccoc23)c1,-43.1% (inactive)
21,CC(=O)Nc1ccc(NC(=O)COC(=O)c2ccccc2C(=O)c2ccccc2)cc1,-1.14% (inactive)
22,CC1(C(=O)NCC2CCOCC2)Cc2c(-c3cccc(C(N)=O)c3)ccnc2O1 (configuration not stated),8.22% (inactive)

row,Structure (SMILES),inhibition
1,COc1ccc(C(=O)O/N=C(\N)Cc2ccc(Cl)cc2Cl)cc1OC,110% (active)
2,COc1ccc(/C=C2\SC(=S)N(CCC(=O)N3CCOCC3)C2=O)cc1OC,-27.5% (inactive)
3,COc1ccc(-c2csc3ncnc(N4CCN(S(=O)(=O)c5ccccc5C#N)CC4)c23)cc1,33.6% (inactive)
4,Cc1cccc(N2CC(C(=O)Nc3ccccc3N3CCCC3)CC2=O)c1C (configuration not stated),20.1% (inactive)
5,O=C(Cc1ccc(-n2c(=O)[nH]c3ccccc3c2=O)cc1)N1CCN(c2cccc(Cl)c2)CC1,9.68% (inactive)
6,CCCNC(=O)C1(C)CCCN(C(=O)c2oc3ccccc3c2C)C1 (configuration not stated),-3.03% (inactive)
7,Cc1ccc(S(=O)Cc2ccc(C(=O)N3CCN(C4CCCCC4)CC3)o2)cc1 (configuration not stated),24.1% (inactive)
8,CCOC(=O)Nc1ccc2c(c1)N(C(=O)CCN1CCN(CCO)CC1)c1ccccc1CC2,3.85% (inactive)
9,COc1ccc(-c2cc(NC=O)c3ncc(-c4ccccc4)n3c2)cc1OC,49.4% (inactive)
10,CC1(C(=O)NS(=O)(=O)c2cccc(F)c2)CCN1C(=O)c1cccc2ccccc12 (configuration not stated),-0.5% (inactive)
11,COC(=O)c1ccc2nc(-c3ccc(OC)c(OC)c3)c(Cc3ccccc3)n2c1,-21.6% (inactive)
12,O=C(NCc1ccccc1Cl)c1csc([C@@H]2O[C@H](CO)[C@@H](O)[C@H]2O)n1,9.43% (inactive)
13,CC(O)c1ccc(OCCN(C)c2ccccn2)cc1 (configuration not stated),-135% (inactive)
14,CCOC(=O)C1=C(CC)OC(N)=C(C#N)C1c1ccc(F)cc1F (configuration not stated),8.52% (inactive)
15,Cc1ccc(N(Cc2cc(=O)[nH]c3ccccc23)C(=O)CCl)cc1,106% (active)
16,CCc1nc2c(OCC(=O)C(C)(C)C)cccn2c1N(C)C(=O)c1ccccc1F,-3.25% (inactive)
17,CCCCc1cc2c(s1)CCCC/C2=N/O,6.83% (inactive)
18,COc1ccccc1CNC(=O)c1cc(-c2cc(F)ccc2OC)n[nH]1,0.22% (inactive)
19,CCOC(=O)C1=CCC(c2ccc(F)cc2)N(S(=O)(=O)c2ccc(C)cc2)C1 (configuration not stated),18.4% (inactive)
20,O=S1(=O)C[C@@H](N2CCN(CCO)CC2)[C@H](COCc2ccccc2)N1,-0.57% (inactive)
21,CC(C)Cc1nnc(NC(=O)CCC(=O)Nc2ccc3cn[nH]c3c2)s1,19.8% (inactive)
22,CSc1nnc(NC(=O)c2nc(S(=O)(=O)Cc3ccc(C)cc3)ncc2Cl)s1,103% (active)

row,Structure (SMILES),inhibition
1,CCCNC(=O)C1(C)CCN(C(=O)c2cc(F)ccc2C)C1 (configuration not stated),-1.83% (inactive)
2,CCCCC(=O)NC(c1ccc(OC)c(OC)c1)c1ccc2cccnc2c1O (configuration not stated),60.4% (active)
3,Cc1cc2c(cc1C)N1C(=O)c3cc4ccccc4cc3NC(=O)C1C(=O)N2 (configuration not stated),9.54% (inactive)
4,CCCNC(=O)C1(C)CCCN(Cc2cccc(C(F)(F)F)c2)C1 (configuration not stated),2.53% (inactive)
5,CC1CC(C)(C)n2c(O)c(N=NC(N)=S)c3cccc1c32 (configuration not stated),29.2% (inactive)
6,CCC(=O)c1ccc(OCC(=O)Nc2ccc(N3CCCCC3)cc2)cc1,-13.9% (inactive)
7,Cc1cc(C)cc(Oc2nc3c(C)cccn3c(=O)c2/C=C(\C#N)C(=O)NC2CCS(=O)(=O)C2)c1 (configuration not stated),61.6% (active)
8,COc1ccc(-c2cc(C(=O)n3cnc4ccccc43)c3ccccc3n2)cc1,-64% (inactive)
9,COc1ccccc1NC(=O)CC(NCCN(C)C)C(=O)O (configuration not stated),6.79% (inactive)
10,N#C/C(=C(/O)COC(=O)COc1ccc(Cl)cc1)c1nc2ccccc2[nH]1,71.2% (active)
11,COc1ccc(CC(N)c2csc(NC(=O)Cc3ccccc3)n2)cc1 (configuration not stated),49.7% (inactive)
12,O=C1/C(=C\c2ccc([N+](=O)[O-])cc2)CS(=O)(=O)C/C1=C/c1ccc([N+](=O)[O-])cc1,100% (active)
13,COc1cccc(-c2sc3ccc(OC)cc3c2-c2ccc(OCCN3CCCCC3)cc2)c1,87.9% (active)
14,C=C(C)Cn1c(N2CCCC2)nc2c1c(=O)[nH]c(=O)n2C,-3.39% (inactive)
15,COc1ccc(-c2cc(NC(C)=O)c3ncc(-c4cc(OC)c(OC)c(OC)c4)n3c2)cn1,9.76% (inactive)
16,Cc1cccnc1C(NC(=O)C1CCN(Cc2ccc(Cl)c(Cl)c2)CC1)c1ccc(Cl)cc1 (configuration not stated),2.43% (inactive)
17,Cc1csc(=O)n1CC(=O)OCC(=O)N(CC(C)C)c1c(N)n(Cc2ccccc2)c(=O)[nH]c1=O,-11.2% (inactive)
18,CCOC(=O)c1c(NC(=O)CCl)sc(C(=O)N(CC)CC)c1C,67.2% (active)
19,CN(C(=O)CN1CCN(c2cc(-c3ccc(OCc4ccccc4)cc3)ncn2)CC1)c1ccccc1,-2.84% (inactive)
20,Brc1ccc(Nc2c3c(nc4ncnn24)CCC3)cc1,22.3% (inactive)
21,Cc1cc(Br)cn2c(Cc3ccccc3C(F)(F)F)c(C3CCCCC3)nc12,5.05% (inactive)
22,CCOc1c2ccc(C(=O)NCc3ccc4c(c3)OCO4)cc2nn1C,-10.3% (inactive)

row,Structure (SMILES),inhibition
1,CC(Oc1ccc(Br)cc1)C(=O)NC1CCCCCC1 (configuration not stated),-67% (inactive)
2,CCc1nc2ccc(C(=O)Nc3cccc(OC)c3)cn2c1N(CCC(C)C)CCN(C)C,-15.1% (inactive)
3,Cc1c(C(=O)NCC2CC2)sc(=O)n1Cc1cccc(F)c1,-1.67% (inactive)
4,CC[C@@H]1Cc2cc(O)ccc2C2=C1c1ccc(O)cc1C[C@H]2CC,64.8% (active)
5,Cc1cccn2c(=O)c3cc(C(=O)NC4CCCCC4)sc3nc12,-45% (inactive)
6,CCCNC(=O)c1cc(C2CCCN(C(=O)c3ccc4c(c3)CCO4)C2)on1 (configuration not stated),11% (inactive)
7,COCOc1cccc(CN2CCC(C)(Oc3ccc(SC)cc3)C2)c1 (configuration not stated),-1.46% (inactive)
8,COC(=O)C1=C(C)N(Cc2ccccc2)C(=NCCCOC(C)C)N[C@H]1c1ccccc1,-9.14% (inactive)
9,COc1ccc(C(=O)Nc2ccccc2C(=O)N/N=C/c2ccc(O)c(OC)c2)cc1,83.7% (active)
10,Cc1ccc(CS(=O)Cc2ccc(C(=O)N3CCOCC3)o2)cc1 (configuration not stated),11.9% (inactive)
11,C/C(CC(=O)Nc1cccc(C(F)(F)F)c1)=N\NC(=O)C(=O)NCC(C)C,-1.6% (inactive)
12,COc1ccc(C(CCN(Cc2ccc(OC)c(OC)c2)C(=O)CCl)c2ccccc2)cc1 (configuration not stated),105% (active)
13,C[C@@H]1CN([C@@H](C)CO)C(=O)CCCn2cc(nn2)CO[C@H]1CN(C)S(=O)(=O)c1ccc(-n2cccn2)cc1,-0.13% (inactive)
14,CCc1nc2c(OCCOc3ccccc3)cccn2c1N(C)C(=O)c1ccc(OC)cc1,11.8% (inactive)
15,CC(=O)C1=CCC(c2ccccc2)N(S(=O)(=O)c2ccc(C)cc2)C1 (configuration not stated),7.17% (inactive)
16,CC(C)Oc1cc(F)ccc1-c1cc(C(=O)Nc2ccc(F)cc2)[nH]n1,-30.2% (inactive)
17,O=C(Nc1ccccc1)C1CCN(C(=O)c2ccc(Br)cc2)CC1,-7.9% (inactive)
18,CCc1nc2c(OCCOc3ccccc3)cccn2c1N(C)C(=O)c1cccs1,30.3% (inactive)
19,COc1cccc(NC(=O)CN(C)C(C)C(=O)Nc2ccc(C#N)cc2)c1 (configuration not stated),20% (inactive)
20,CCCNC(=O)C1(C)CCN(Cc2csc(-c3ccc(Cl)cc3)n2)C1 (configuration not stated),-23.7% (inactive)
21,C=C1C(=O)[C@]23C[C@H]1CCC2[C@@]1(C)C(C[C@@H]3O)[C@](C)(C(=O)O)CC[C@@H]1O (some centres not stated),3.91% (inactive)
